Inhibition data for 45 molecules are collected here from PubChem BioAssay AID623870 (Broad Institute, 2012).

In all, about 390,000 compounds went through this assay and about 2,600 (0.67%) were called active.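 The calls were made as follows: active = mean inhibition of replicates at least 50% and at least half of replicates each reaching 50%; inconclusive = half or more replicates reach 50% but mean below 50%; inactive = the rest.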 The full list was thinned out, with actives kept by preference.

For this assay, the target named is Transforming acidic coiled-coil-containing protein 3 (Homo sapiens) (UniProt Q9Y6A5). Briefly: inhibitors of ARNT PAS-B binding to TACC3 – biochemical, AlphaScreen, single concentration, primary screen (AID 623870).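 Also: 0% = complete ARNT plus TACC3 wells and 100% = ARNT alone without TACC3.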 The note with it: AlphaScreen His-ARNT PAS-B/GST-TACC3 binding, luminescence; at 9.99 µM; stronger effect = higher value; TACC3 fragment carries E629A point mutation. A general note: In Alpha technology, singlet oxygen from a donor bead excites a nearby acceptor bead.
As a reminder, the inhibition is the change of the read-out against control, counted positive when it falls. For the molecule `Cc1cc(C(=O)Nc2ccc3c(c2)C(=O)N(C)[C@@H]2CC[C@@H](CC(=O)NC4CCCC4)O[C@@H]2CO3)no1`, the inhibition is -5.47% (inactive).
Next, `CCC(=O)N[C@H]1CC[C@H](CCn2cc(-c3cccc(OC)c3)nn2)O[C@H]1CO`: -6.96% (inactive); `CC(C)NC(=O)N(C)C[C@H]1Oc2cc(C#Cc3ccccn3)ccc2S(=O)(=O)N([C@H](C)CO)C[C@@H]1C`: -1.38% (inactive).
Consider `C#CCOCCOCCOCCNc1nc(N2CCN(C(=O)CCCCCCCCCCNC(=O)[C@H]([C@@H](C)CC)n3cc(CCCCN=C(N)N)nn3)CC2)nc(N2CCN(C(=O)CCCCCCCCCCNC(=O)[C@H](CO)n3cc(CCCSC)nn3)CC2)n1`, for which the inhibition was 9.17% (inactive).
Next, `CCSC1(SCC)N=C(N)C2(C#N)C(c3ccccc3)NC(C)=CC12C#N` (stereo unspecified): 48.6% (active).
As for `COC(=O)CCCCCCC(=O)Nc1ccc(C2OC(CSc3nc(-c4ccccc4)c(-c4ccccc4)o3)CC(c3ccc([N+](=O)[O-])cc3)O2)cc1` (stereo unspecified), the figure is 1.18% (inactive); as for `CCCNC(=O)N(C)C[C@@H]1Oc2ncc(C#CCc3ccccc3)cc2C(=O)N([C@@H](C)CO)C[C@H]1C`, -5.08% (inactive).
`Cc1noc(C)c1NC(=O)Nc1ccc2c(c1)C(=O)N([C@H](C)CO)C[C@H](C)[C@H](CN(C)Cc1ccc(C(=O)O)cc1)OCCCC[C@H](C)O2`: the inhibition was -1.31% (inactive).
As for `CN1C(=O)c2cc(NC(=O)c3cnccn3)ccc2OC[C@@H]2O[C@H](CC(=O)NC3CCC3)CC[C@@H]21`, the figure is -9.79% (inactive).
For the molecule `COc1ccc(C)cc1NC(=O)CSc1nnc2ccc(-c3ccccn3)nn12`, the inhibition was 12.1% (inactive).
Consider `C[C@H]1CN([C@@H](C)CO)C(=O)c2cccc(NC(=O)Nc3ccccc3)c2O[C@H]1CN(C)Cc1ccc(C(F)(F)F)cc1`, for which the inhibition was 7.66% (inactive).
Next, `COc1cccc(/C=N\NC(=O)C2=NNC(=O)C2C)c1O` (stereo unspecified): 71.4% (active); `CCCN(C)C[C@H]1Oc2ncc(C#CCOC)cc2C(=O)N([C@@H](C)CO)C[C@H]1C`: -7.68% (inactive).
`CO[C@@H]1CC[C@@H]2CCOc3ccc(C#N)cc3C(=O)N(C)C[C@@H](C)C(=O)N(C)C[C@@H]1O2`: the inhibition is -7.05% (inactive).
In the case of `CNC(=O)C[C@@H]1CC[C@@H]2[C@H](COc3ccc(NC(=O)Nc4ccccc4)cc3C(=O)N2C)O1`, the inhibition was -2.84% (inactive).
Next, `Cc1ccc(OS(=O)Nc2cccc3nccnc23)cc1` (stereo unspecified): 69.3% (active).
For `CC(c1ccccn1)N(CCN(C)C)C(=S)Nc1ccccc1F` (stereo unspecified), the inhibition was 56.1% (active).
As for `CNC[C@H]1Oc2cc(C#Cc3ccccc3)ccc2S(=O)(=O)N([C@@H](C)CO)C[C@@H]1C`, the figure is 21.9% (inactive); as for `CCCN(C)C[C@@H]1Oc2cc(C#CCc3ccccc3)ccc2S(=O)(=O)N([C@H](C)CO)C[C@@H]1C`, 1.97% (inactive); as for `O=C(N[C@@H]1CC[C@H](CCn2cc(-c3ccccc3)nn2)O[C@H]1CO)c1cnccn1`, 4.06% (inactive).
Consider `COc1ccccc1NC(=O)N(C)C[C@@H]1Oc2ncc(C#CCC(C)C)cc2C(=O)N([C@@H](C)CO)C[C@@H]1C`, for which the inhibition is -5.04% (inactive).
As for `CCc1cc(=O)oc2c(C)c(OCC(=O)NCCN3CCOCC3)ccc12`, the figure is -0.887% (inactive); as for `CSc1cccc(NC(=S)N(C(C)C)C(C)c2ccccn2)c1` (stereo unspecified), 19% (inactive).
As for `CCOc1cc(CNCc2ccccn2)ccc1OCC(=O)NC(C)(C)C`, the figure is 36.2% (inactive); as for `CNC(=S)N/N=C/c1ccc(N2CCOCC2)s1`, 46.8% (active).
As for `COc1ccccc1C(=O)Nc1ccc2c(c1)C(=O)N(C)C[C@@H](OC)[C@@H](C)CN(C)[C@H](C)CO2`, the figure is 5.81% (inactive); as for `CC(C)CC#Cc1cnc2c(c1)C(=O)N([C@@H](C)CO)C[C@H](C)[C@@H](CN(C)C(=O)c1ccc(F)cc1)O2`, 7.13% (inactive).
`COc1ccc(S(=O)(=O)N[C@@H]2CC[C@@H](CC(=O)NCCc3ccccc3)O[C@@H]2CO)cc1`: the inhibition was -3.62% (inactive).
As for `O=C(CSc1ccc(-c2ccc(-n3cccn3)cc2)nn1)Nc1ccc([N+](=O)[O-])cc1`, the figure is -19.4% (inactive).
Next, `O=C(N[C@H]1CC[C@H](CCNS(=O)(=O)c2ccc(F)cc2)O[C@H]1CO)c1cccc(F)c1`: 3.52% (inactive).
As for `O=C(Nc1ccc(S(=O)(=O)N2CCOCC2)cc1)c1ccc2ncsc2c1`, the figure is 8.14% (inactive).
With `CC(=O)N1[C@@H](CO)[C@@H]2c3ccccc3N(S(=O)(=O)c3ccccc3)C[C@@H]21`, the inhibition was 4.39% (inactive).
Take `CCC(=O)N1C[C@H]2[C@@H](c3ccccc31)[C@H](CO)N2Cc1ccccc1F`: the inhibition is -4.33% (inactive).
Next, `CO[C@@H]1CN(C)C(=O)c2ccc(NC(=O)Nc3ccccc3)cc2OC[C@H](C)N(C(=O)CC2CC2)C[C@@H]1C`: -5.39% (inactive); `O=C(CN1C(=O)COc2ccc(Cl)cc21)Nc1ccc(N2CCOCC2)cc1`: 2.76% (inactive).
As for `Oc1c(CN2CCCC2)cc(COCc2ccccc2)c2cccnc12`, the figure is 64.5% (active); as for `COCC#Cc1cnc2c(c1)C(=O)N([C@@H](C)CO)C[C@@H](C)[C@@H](CN(C)C(=O)Nc1ccc(OC)cc1)O2`, 4.88% (inactive).
As for `CO[C@H]1CN(C)C(=O)c2ccc(NC(C)=O)cc2OC[C@@H](C)N(C(=O)c2ccncc2)C[C@@H]1C`, the figure is 34.9% (inactive); as for `CO[C@@H]1CN(C)C(=O)c2ccc(NC(=O)Nc3c(C)noc3C)cc2OC[C@@H](C)N(C(=O)Nc2cccc(Cl)c2)C[C@H]1C`, 4.61% (inactive).
Turning to `CC(C)(C)[S@](=O)N1Cc2cc(C(=O)N3CCCCC3)nc(-c3cccc(-c4ccccc4F)c3)c2[C@@H]1CCO`, the inhibition is 9.08% (inactive).
Next, `Cc1ccccc1NC(=O)CSC1=NCCN1`: -6.23% (inactive); `Cc1noc(C)c1NC(=O)N[C@H]1C=C[C@@H](CC(=O)Nc2ccccc2)O[C@H]1CO`: -3.76% (inactive).
Next, `COc1ccc(S(=O)(=O)N(C)C[C@@H]2Oc3ncc(C#Cc4ccc(F)cc4)cc3C(=O)N([C@H](C)CO)C[C@@H]2C)cc1`: -1.03% (inactive); `O=S(=O)(c1ccccc1)N1C[C@@H]2[C@H](c3ccccc31)[C@H](CO)N2Cc1ccccn1`: 32.5% (active).
Next, `C/C(=N/NC(=O)CSc1ccccn1)c1ccc([N+](=O)[O-])cc1`: -1.61% (inactive).
